Results published in PubChem BioAssay.
The source made the active and inactive calls. Unless noted, how the calls were made is not given here.

Experiments:
[1] = anti-His antibody binders, primary screen, artefact control for SMM control protein annotation, biochemical, small-molecule microarray, 635 nm fluorescence (AID 1128); conditions: anti-His Alexa647 antibody binding, higher = more signal;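 further: score merges feature fluorescence with signal-to-noise for each printed compound spot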
[2] = system: Human papillomavirus type 1a E7 protein (residues 1-88); experiment: HPV1a E7 small-molecule binders, primary screen, biochemical, small-molecule microarray, residues 1-88, 635 nm (AID 1129); conditions: small-molecule microarray binding, fluorescence 635 nm; higher = more signal
[3] = target: Focal adhesion kinase 1 (Homo sapiens) (UniProt Q05397); experiment: small-molecule microarray binders of FAK, primary screen, biochemical, 635/667 nm fluorescence, BSA, DTT (AID 1130); conditions: PTK2 binding, 635 nm fluorescence, higher = more signal;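 further: composite of spot emission at 667 nm and signal to noise over triplicate slides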
Focal adhesion kinase 1 (Homo sapiens), sequence (Q05397 whole entry, looked up): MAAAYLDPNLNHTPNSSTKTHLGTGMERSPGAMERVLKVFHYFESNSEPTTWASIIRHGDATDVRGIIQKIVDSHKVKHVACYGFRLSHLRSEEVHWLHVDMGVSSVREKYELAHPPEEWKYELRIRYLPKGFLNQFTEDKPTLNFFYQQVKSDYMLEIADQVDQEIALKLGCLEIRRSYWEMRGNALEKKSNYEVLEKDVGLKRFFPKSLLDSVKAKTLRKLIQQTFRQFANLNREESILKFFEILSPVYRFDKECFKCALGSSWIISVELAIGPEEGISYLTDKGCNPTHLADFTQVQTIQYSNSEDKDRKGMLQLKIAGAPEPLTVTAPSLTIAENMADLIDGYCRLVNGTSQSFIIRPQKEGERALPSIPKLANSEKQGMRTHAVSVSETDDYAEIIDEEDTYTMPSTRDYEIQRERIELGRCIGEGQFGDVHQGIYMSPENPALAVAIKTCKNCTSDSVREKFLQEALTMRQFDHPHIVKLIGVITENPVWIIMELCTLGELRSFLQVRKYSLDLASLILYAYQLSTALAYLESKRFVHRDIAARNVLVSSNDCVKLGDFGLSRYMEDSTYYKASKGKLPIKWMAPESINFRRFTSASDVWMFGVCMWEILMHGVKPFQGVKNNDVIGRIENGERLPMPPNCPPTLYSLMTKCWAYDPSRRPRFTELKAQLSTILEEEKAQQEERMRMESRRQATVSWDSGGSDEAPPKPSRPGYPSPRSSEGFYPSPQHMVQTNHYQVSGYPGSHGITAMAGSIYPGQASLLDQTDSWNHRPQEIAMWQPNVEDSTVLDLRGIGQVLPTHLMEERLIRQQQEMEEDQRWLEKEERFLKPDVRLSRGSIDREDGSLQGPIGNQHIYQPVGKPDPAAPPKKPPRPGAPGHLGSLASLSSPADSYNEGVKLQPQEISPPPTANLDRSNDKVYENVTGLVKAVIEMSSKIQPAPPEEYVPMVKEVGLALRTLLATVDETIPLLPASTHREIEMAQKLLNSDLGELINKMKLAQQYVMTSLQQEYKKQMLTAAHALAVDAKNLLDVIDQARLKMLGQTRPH

[4] = system: Fibrinogen (Alexa647-labelled); experiment: fibrinogen binders on compound microarrays, profiling panel, artefact control for SMM control-protein annotation, biochemical, small-molecule microarray, 635/667 nm fluorescence (AID 1131); conditions: fibrinogen-A647 binding fluorescence, higher = more signal;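 further: z-score merges 667 nm fluorescence with per-spot signal-to-noise over triplicate slides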
[5] = target: Follistatin (Homo sapiens) (UniProt P19883); experiment: follistatin binders on small-molecule microarrays, primary screen, biochemical, small-molecule microarray, 635/667 nm fluorescence (AID 1132); conditions: FST binding, 635 nm fluorescence, higher = more signal
Follistatin (Homo sapiens), sequence (P19883 whole entry, looked up): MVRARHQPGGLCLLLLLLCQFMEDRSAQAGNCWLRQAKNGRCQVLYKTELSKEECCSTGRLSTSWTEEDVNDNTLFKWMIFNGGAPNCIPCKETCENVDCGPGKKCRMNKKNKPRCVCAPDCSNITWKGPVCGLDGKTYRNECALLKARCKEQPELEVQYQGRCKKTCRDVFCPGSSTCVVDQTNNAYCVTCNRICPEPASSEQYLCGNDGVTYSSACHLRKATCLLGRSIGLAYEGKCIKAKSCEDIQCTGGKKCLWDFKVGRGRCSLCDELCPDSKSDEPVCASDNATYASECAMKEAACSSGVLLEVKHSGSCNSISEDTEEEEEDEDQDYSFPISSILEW

[6] = target: Fibroblast growth factor 2 (Homo sapiens) (UniProt P09038); experiment: FGF2 binders on small-molecule microarrays, primary screen, biochemical, small-molecule microarray, 635/667 nm fluorescence (AID 1133); conditions: small-molecule microarray binding, FGF2, fluorescence 635/667; higher = more signal
Fibroblast growth factor 2 (Homo sapiens), sequence (P09038 whole entry, looked up): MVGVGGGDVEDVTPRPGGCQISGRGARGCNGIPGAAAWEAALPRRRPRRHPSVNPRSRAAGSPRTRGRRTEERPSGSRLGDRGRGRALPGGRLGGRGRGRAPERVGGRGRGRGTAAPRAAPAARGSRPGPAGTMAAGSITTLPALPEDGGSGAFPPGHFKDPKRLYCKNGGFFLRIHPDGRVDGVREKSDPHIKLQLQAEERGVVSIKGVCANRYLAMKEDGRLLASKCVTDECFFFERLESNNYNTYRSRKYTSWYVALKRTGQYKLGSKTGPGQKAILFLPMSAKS

[7] = mitochondrial membrane potential change in A549 cells, profiling panel, cell-based, JC-1 fluorescence, basal, 24 h, 100 nL (AID 1138); conditions: higher = more signal;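 further: A549 lung adenocarcinoma cells under basal conditions with no added stimulus; test concentration not given here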
[8] = system: Lefty1; experiment: Lefty1 binders on small-molecule microarrays, primary screen, biochemical, small-molecule microarray, 635/667 nm fluorescence (AID 1139); conditions: small-molecule microarray binding, fluorescence 635/667; higher = more signal
[9] = system: wheat germ agglutinin (Triticum aestivum), Alexa647-labelled; experiment: wheat germ agglutinin binders on compound microarrays, profiling panel, artefact control for SMM control-protein annotation, biochemical, small-molecule microarray, 635/667 nm fluorescence (AID 1140); conditions: WGA-A647 binding, 635 nm fluorescence, higher = more signal;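 further: score merges 667 nm feature emission with signal to noise over triplicate slides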
[10] = target: Luciferin 4-monooxygenase (Photinus pyralis) (UniProt P08659); experiment: firefly luciferase enzyme inhibitors, primary screen, biochemical, luminescence, purified enzyme, 2006 set (AID 1141); conditions: SteadyGlo luminescence, 30 min, higher = more signal, called active from +8 up or from −8 down;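 further: cell-free assay with purified firefly luciferase at 100 ng per well in PBS; test concentration not given here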
Luciferin 4-monooxygenase (Photinus pyralis), sequence (P08659 whole entry, looked up): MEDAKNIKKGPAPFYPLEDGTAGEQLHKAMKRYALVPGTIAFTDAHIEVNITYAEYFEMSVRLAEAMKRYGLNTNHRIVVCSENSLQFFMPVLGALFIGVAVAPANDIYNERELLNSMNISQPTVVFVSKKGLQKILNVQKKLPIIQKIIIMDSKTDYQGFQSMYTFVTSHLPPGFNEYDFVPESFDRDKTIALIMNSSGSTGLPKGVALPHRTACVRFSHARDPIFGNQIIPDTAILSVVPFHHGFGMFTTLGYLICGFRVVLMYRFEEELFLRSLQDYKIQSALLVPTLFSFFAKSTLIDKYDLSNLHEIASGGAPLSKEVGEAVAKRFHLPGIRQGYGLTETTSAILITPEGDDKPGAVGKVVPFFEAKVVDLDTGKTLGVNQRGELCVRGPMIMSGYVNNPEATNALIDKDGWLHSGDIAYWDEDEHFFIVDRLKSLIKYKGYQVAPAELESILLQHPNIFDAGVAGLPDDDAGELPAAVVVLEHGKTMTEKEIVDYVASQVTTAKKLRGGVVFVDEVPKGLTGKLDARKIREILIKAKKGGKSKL

[11] = system: Wnt5a (protein binding on small-molecule microarray); experiment: Wnt5a binders on small-molecule microarray, primary screen, biophysical, 635/667 nm fluorescence (AID 1142); conditions: 635 nm fluorescence, higher = more signal;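 further: fluorescence read at 667 nm with signal to noise per printed feature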
[12] = cell viability in Huh7 cells, primary screen, cytotoxicity control for HCV replication inhibitor project, CellTiter-Glo luminescence, basal, 48 h (AID 1143); conditions: Huh7 HCV replicon, higher = more signal, called active from +8 up or from −8 down;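 further: Huh7 hepatoma cells carrying a hepatitis C replication reporter with no stimulus; test concentration not given here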
[13] = P. aeruginosa biofilm formation inhibitors, primary screen, PAO1 strain, BacTiter-Glo luminescence, LB-PBS (AID 1144); conditions: 12 h, higher = more signal
[14] = CREB reporter modulators without forskolin, primary screen, cell-based, PC12, CRE-LacZ reporter, unstimulated (AID 1145); conditions: no forskolin, luminescence, 4.5 h, higher = more signal, called active from +8 up or from −8 down
[15] = CREB reporter modulators under forskolin, primary screen, cell-based, PC12, CRE-LacZ reporter, forskolin-stimulated (AID 1146); conditions: luminescence, 4.5 h, higher = more signal, called active from +8 up or from −8 down;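 further: PC12 cells with 6xCRE LacZ reporter stimulated by forskolin 10 µM; beta-galactosidase reporter signal reflecting CREB driven transcription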
[16] = target: Streptavidin (Streptomyces avidinii) (UniProt P22629); experiment: streptavidin binders on small-molecule microarray, primary screen, artefact control for SMM compound annotation, biophysical, 635/667 nm fluorescence (AID 1147); conditions: streptavidin binding, higher = more signal;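 further: signal reflects streptavidin binding to arrayed compounds as a control protein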
Streptavidin (Streptomyces avidinii), sequence (P22629 whole entry, looked up): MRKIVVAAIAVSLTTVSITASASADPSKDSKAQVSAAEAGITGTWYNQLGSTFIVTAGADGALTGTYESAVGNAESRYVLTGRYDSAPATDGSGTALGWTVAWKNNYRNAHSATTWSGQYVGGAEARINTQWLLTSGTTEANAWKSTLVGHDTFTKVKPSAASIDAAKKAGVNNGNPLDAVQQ

[17] = small-molecule binders of probe aInhba, primary screen, biochemical, small-molecule microarray, 635/667 nm fluorescence (AID 1148); conditions: higher = more signal;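 further: score merges 667nm spot fluorescence with signal-to-noise for antibody binding to printed compounds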
[18] = target: Torsin-1A (Homo sapiens) (UniProt O14656); experiment: torsin A binders from cell lysate, primary screen, small-molecule microarray, wild-type, 635/667 nm (AID 1149); conditions: COS7 hTOR1A-WT lysate, 635 nm fluorescence, higher = more signal
Torsin-1A (Homo sapiens), sequence (O14656 whole entry, looked up): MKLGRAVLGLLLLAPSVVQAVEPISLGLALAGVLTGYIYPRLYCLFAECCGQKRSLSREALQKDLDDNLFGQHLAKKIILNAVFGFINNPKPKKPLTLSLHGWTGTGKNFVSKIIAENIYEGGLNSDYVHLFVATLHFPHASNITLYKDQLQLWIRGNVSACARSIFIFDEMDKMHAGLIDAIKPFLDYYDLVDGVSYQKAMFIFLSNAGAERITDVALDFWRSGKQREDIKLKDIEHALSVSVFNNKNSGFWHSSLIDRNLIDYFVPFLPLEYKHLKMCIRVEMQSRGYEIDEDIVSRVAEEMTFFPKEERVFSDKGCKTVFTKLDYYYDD

[19] = target: Torsin-1A (Homo sapiens) (UniProt O14656); experiment: small-molecule binders of mutant TOR1A in lysate, primary screen, cell lysate, small-molecule microarray, COS7 lysate, 635/667 nm fluorescence (AID 1150); conditions: COS7 hTOR1A mutant lysate, 635 nm fluorescence, higher = more signal;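 further: score pools 667 nm emission and signal to noise measuring lysate protein binding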
[20] = system: Sonic hedgehog protein (Shh); experiment: small-molecule binders of Shh protein, primary screen, biochemical, small-molecule microarray, 635/667 nm fluorescence (AID 1151); conditions: small-molecule microarray binding, 635 nm fluorescence; higher = more signal;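 further: Shh protein binding to compounds spotted on small-molecule microarray slides; score combines spot fluorescence intensity with signal-to-noise across triplicate slides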

Row | SMILES | composite z-score [1] | composite z-score [2] | composite z-score [3] | composite z-score [4] | composite z-score [5] | composite z-score [6] | z-score [7] | composite z-score [8] | composite z-score [9] | z-score [10] | composite z-score [11] | z-score [12] | z-score [13] | z-score [14] | z-score [15] | composite z-score [16] | composite z-score [17] | composite z-score [18] | composite z-score [19] | composite z-score [20]
1 | O=C1[C@H]2[C@H]3[C@H](O)[C@H](O)CC(=NOCc4ccccc4)[C@H]3CC[C@H]2C(=O)N1c1cccc(Oc2ccccc2)c1 | 0.623 | 1.09 | 0.333 | 0.796 | 0.663 | 1.23 | 0.12 | 0.772 | 0.623 | 0.549 (inactive) | 0.242 | -2.26 (inactive) | 0.768 (inactive) | -0.384 (inactive) | -0.271 (inactive) | 0.293 | 0.0108 | 0.294 | 0.363 | 1.24
2 | CN1C(=O)C2C=CC(C(O)c3ccc(Br)cc3)N(N(c3ccccc3)c3ccccc3)C2C1=O (stereo not given) | 0.373 | 0.77 | 0.704 | 0.312 | 0.502 | -0.538 | 1.34 | -0.409 | 0.585 | -0.495 (inactive) | -0.0158 | -0.776 (inactive) | -1.19 (inactive) | 1 (inactive) | -0.342 (inactive) | 1.04 | -0.0375 | 0.293 | -0.135 | -0.583
3 | COc1ccccc1CN1C(=O)c2ccccc2[C@@]2(Cc3ccccc3N(C(C)C)C2=O)[C@@H]1c1ccc(CO)cc1 | -0.166 | -0.263 | -0.0604 | -0.586 | -0.13 | -0.609 | 0.427 | -0.404 | 0.57 | -1.08 (inactive) | -0.458 | -1.84 (inactive) | -0.205 (inactive) | -0.179 (inactive) | -0.335 (inactive) | -0.213 | -0.0695 | -1.25 | 0.373 | -0.147
4 | C[N+](C)(C)CCCCCCNC(=O)[C@@H]1C[C@@H]2C(=O)N3CCC[C@H]3C(=O)N2[C@@H]1c1cccc(OCCO)c1 | 1.06 | 0.049 | 0.622 | -1.47 | 1.27 | 0.941 | -0.518 | 0.915 | -0.122 | 0.688 (inactive) | -0.0544 | -0.345 (inactive) | -1.34 (inactive) | -1.34 (inactive) | 0.27 (inactive) | -1.05 | -0.0754 | -0.383 | 0.624 | 2.25
5 | CCOC(=O)[C@H](Cc1ccccc1)NC(=O)CCC1CC(OC(=O)NCc2ccc3c(c2)OCO3)CC2(CCCC(COC(=O)NCC(c3ccccc3)c3ccccc3)O2)O1 (stereo not given in full) | 0.98 | 1.2 | 0.231 | 0.0058 | 0.83 | 0.555 | 0.803 | 0.579 | 0.477 | 0.635 (inactive) | -0.169 | -0.9 (inactive) | -1.34 (inactive) | -0.255 (inactive) | 0.0668 (inactive) | 0.0072 | 0.0155 | 0.545 | 0.401 | 1.48
